The campaign covered roughly 310,000 compounds. About 14,000 (4.5%) showed an effect of 50% or more. The effect is printed as a negative number. What follows is part of a selection rich in strong results, with near analogues and random picks from the rest.
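Note: peak tail current of the secondary pulse compared with the same well before compound.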

The assay deals with human ether-à-go-go-related gene (hERG) potassium channel (human, UniProt Q12809). As to the kind of experiment: primary screen, population patch clamp on CHO cells stably expressing hERG; higher = less effect of the substance.
Chain of human ether-à-go-go-related gene (hERG) potassium channel (Q12809 whole entry, looked up): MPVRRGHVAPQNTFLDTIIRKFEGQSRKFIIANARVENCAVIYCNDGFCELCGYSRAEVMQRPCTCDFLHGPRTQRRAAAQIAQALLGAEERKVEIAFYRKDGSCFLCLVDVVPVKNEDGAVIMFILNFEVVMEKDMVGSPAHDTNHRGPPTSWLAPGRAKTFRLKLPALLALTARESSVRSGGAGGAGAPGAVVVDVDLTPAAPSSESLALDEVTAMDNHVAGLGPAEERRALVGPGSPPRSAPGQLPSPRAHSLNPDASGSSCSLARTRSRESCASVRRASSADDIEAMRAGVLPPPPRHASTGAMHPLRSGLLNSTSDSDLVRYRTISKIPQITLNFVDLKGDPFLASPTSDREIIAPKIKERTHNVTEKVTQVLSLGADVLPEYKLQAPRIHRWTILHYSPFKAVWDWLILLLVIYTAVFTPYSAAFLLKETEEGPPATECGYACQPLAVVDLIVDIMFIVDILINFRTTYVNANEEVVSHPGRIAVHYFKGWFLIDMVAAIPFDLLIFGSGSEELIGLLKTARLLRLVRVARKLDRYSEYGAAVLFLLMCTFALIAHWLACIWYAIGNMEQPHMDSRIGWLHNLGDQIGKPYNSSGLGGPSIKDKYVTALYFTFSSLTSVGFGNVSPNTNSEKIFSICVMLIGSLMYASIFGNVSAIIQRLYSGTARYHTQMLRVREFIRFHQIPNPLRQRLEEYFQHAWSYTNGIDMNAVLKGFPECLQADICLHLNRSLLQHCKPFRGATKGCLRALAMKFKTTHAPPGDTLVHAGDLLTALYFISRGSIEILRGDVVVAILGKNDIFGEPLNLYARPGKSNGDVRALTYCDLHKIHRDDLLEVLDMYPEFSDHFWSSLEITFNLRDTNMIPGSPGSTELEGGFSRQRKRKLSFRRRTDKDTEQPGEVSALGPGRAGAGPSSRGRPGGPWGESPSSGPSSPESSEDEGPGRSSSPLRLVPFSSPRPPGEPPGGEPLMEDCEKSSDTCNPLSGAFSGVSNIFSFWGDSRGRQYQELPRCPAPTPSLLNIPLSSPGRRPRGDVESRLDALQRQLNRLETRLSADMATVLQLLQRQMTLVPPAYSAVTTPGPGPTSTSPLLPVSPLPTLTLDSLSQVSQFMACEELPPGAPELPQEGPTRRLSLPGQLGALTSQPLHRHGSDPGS
On to `COCCNC(=O)CCCCCNS(=O)(=O)c1ccc(C)cc1`, for which the “hERG current change (%, negative = inhibition) at 10uM” value is given as 8.18%.
The figure for `Cc1ccc(OCCCC(=O)Nc2ccc(S(=O)(=O)N3CCOCC3)cc2)cc1` is -25.7%.
The figure for `COc1cc(C(CCN2CCN(c3ccccc3)CC2)c2c(OC)cc(OC)c3c(C)cc(=O)oc23)cc(OC)c1OC` (stereo not shown) is -6.01%.
The same measure for `CN1CCN(C(=O)c2cn(-c3ccccc3)nc2-c2cccnc2)CC1`: -18.4%; for `N#Cc1ccc(CSc2nnc(NC(=O)c3ccc(=O)[nH]c3)s2)cc1`: 3.51%.
On to `Nc1c(C(=O)c2ccccc2)sc2nsc(SCCN3CCCC3)c12`, for which the “hERG current change (%, negative = inhibition) at 10uM” value is -38.2%.
The same measure for `O=C(Cc1ccccc1)Nc1nnc(-c2cccc([N+](=O)[O-])c2)s1`: 5.44%.
The figure for `CCC(=O)N(C(=O)CC)N1CCN(c2ccncc2S(=O)(=O)N2CCCCC2)CC1` is -52.5%; for `COc1ccc(-c2nc3cnccn3c2Nc2ccc3c(c2)OCO3)cc1` it is -52.7%; for `Cc1ccc(S(=O)(=O)NC2(C(F)(F)F)NC(=O)N(c3ccc(F)cc3)C2=O)cc1` (stereo not shown) it is 9.68%.
The figure for `COc1cccc(C2(c3cccc(OC)c3)CC2C(=O)Nc2ccccc2Cl)c1` (stereo not shown) is 14%; for `CN(C)S(=O)(=O)N(CC(=O)Nc1ccc2ccccc2c1)c1ccccc1` it is 8.45%.
For the compound `CN(CCc1ccccn1)Cc1ccc(Cl)c(Cl)c1`, the “hERG current change (%, negative = inhibition) at 10uM” value was found to be -36.3%.
The figure for `Cc1ccc(C)c(NC(=O)CSc2nnc3n2CCCCC3)c1` is 11%; for `CCCc1cc(=O)c2c(O)cccc2o1` it is 5.41%.
Take `COc1cc(OC)cc(C(=O)NNC(=O)CCCOc2ccccc2)c1`: the “hERG current change (%, negative = inhibition) at 10uM” value is -18.4%.
The figure for `O=C(NCCS(=O)(=O)NCc1ccc(F)cc1)c1ccc2c(c1)OCO2` is -39.8%.
The figure for `COc1cc(/C=N/NC(=O)C(=O)NCC2CCCO2)cc(Cl)c1O` (stereo not shown) is 31.8%.
With `CCOc1ccc(S(=O)(=O)NCCC(=O)N2CCN(c3ncccn3)CC2)cc1`, the “hERG current change (%, negative = inhibition) at 10uM” value is reported as -8.57%.
In the case of `COc1cccc(CC2(CO)CCCN(Cc3ccc4c(c3)OCCO4)C2)c1` (stereo not shown), the “hERG current change (%, negative = inhibition) at 10uM” value is recorded as -58.5%.
The same measure for `C[C@@H](C(=O)NC1CCCC1)N1C(=O)N2CCc3c([nH]c4ccccc34)[C@@]2(C)C1=O`: -27.5%; for `Fc1ccccc1CNc1ncnc2sccc12`: 11.9%.
The same measure for `COc1ccc(N2CCN(Cc3nc4ccccc4n3C)CC2)cc1`: -18.2%; for `CC(C)Cc1ccc(C(C)C(=O)Nc2ccc(O)cc2)cc1` (stereo not shown): 11.3%.
The figure for `O=C(c1cc([N+](=O)[O-])ccc1Cl)N1CCN(Cc2ccccc2)CC1` is 4.75%; for `CC(CSc1nnnn1-c1ccccc1)Cn1c(N2CCCC2)nc2c1c(=O)[nH]c(=O)n2C` (stereo not shown) it is -45.1%.
Take `COc1cc(OC)cc(-c2c(-c3ccc(F)cc3)c3cc(-c4ccc5cc[nH]c5c4)ccc3n2C)c1`: the “hERG current change (%, negative = inhibition) at 10uM” value was found to be 14.2%.
The same measure for `Cc1ccc(C(=O)Nc2cccc(C(=O)O)c2)cc1`: 14.4%; for `CC1CCCN(CC(O)COc2ccc(-c3ccccc3)cc2)C1` (stereo not shown): -73.4%; for `CS(=O)(=O)c1ccc(Oc2ccc(-c3nnco3)cc2)c([N+](=O)[O-])c1`: -7.35%.
Turning to `CCOc1ccc(CN2CCN(Cc3cc4c(cc3Cl)OCO4)CC2CCO)cc1` (stereo not shown), the “hERG current change (%, negative = inhibition) at 10uM” value is recorded as -73.3%.
With `Cc1ccc(NC(=O)CNc2ccccc2CN(C)C2CCCCC2)cc1`, the “hERG current change (%, negative = inhibition) at 10uM” value is recorded as -59.1%.
The figure for `COc1cc(NC(=O)C(C)N2CCN(C(=O)C3CC3)CC2)cc(OC)c1` (stereo not shown) is -16.1%; for `O=S(=O)(NCC(c1ccco1)N1CCN(c2ccc(F)cc2)CC1)c1ccc(F)cc1` (stereo not shown) it is -0.721%.
The figure for `CCOC(=O)c1sc(NC(=O)c2ccncc2)c(C#N)c1C` is 22.8%.
The same measure for `CN1CCN(C(=O)C2(NC(=O)NCc3ccccc3)CCCCC2)CC1`: 13.2%; for `COc1ccc(C(c2sc3nc(C)nn3c2O)N2CCC3(CC2)OCCO3)cc1` (stereo not shown): -2.74%; for `COc1ccc(-c2csc(N(C)C(=O)c3cccs3)n2)cc1`: -0.276%.
As for `Cc1ccc(CCNC(=O)CN2C(=O)COc3ccc(S(=O)(=O)N4CCC(C)CC4)cc32)cc1`, the “hERG current change (%, negative = inhibition) at 10uM” value is recorded as 8.66%.
The figure for `C1CCC(n2nnnc2CN2CCCC2)CC1` is -1.31%; for `CCC1(c2ccccc2)NC(=O)N(CC(=O)Nc2cc(Cl)ccc2N2CCOCC2)C1=O` (stereo not shown) it is -11.2%; for `COCCNCCCOc1ccc(Cl)cc1Br.O=C(O)C(=O)O` it is -42%.
The same measure for `O=C(O)C(=O)O.OCCNCCCCOc1ccc(OCc2ccccc2)cc1`: -32.1%; for `CC(OC(=O)c1cccc(-n2cnnn2)c1)C(=O)Nc1cccc(Cl)c1` (stereo not shown): -2.88%; for `CCOC(=O)C(CC)Sc1nc2c(c(=O)[nH]c(=O)n2C)n1CCc1ccccc1` (stereo not shown): -67.8%.
The figure for `c1ccc2c(c1)CCCC2NC1=NCCC1` (stereo not shown) is -2.53%; for `CCN1CCN(CCOc2ccccc2OCc2ccccc2)CC1.O=C(O)C(=O)O` it is -73.2%; for `O=C(Nc1ccccc1F)c1ccc(CN2CCN(c3ccccc3)CC2)cc1` it is -70.7%.
For the compound `O=C(NC(c1ccccc1)C(Cl)(Cl)Cl)c1ccccc1` (stereo not shown), the “hERG current change (%, negative = inhibition) at 10uM” value is -11.3%.
The figure for `COc1cccc(NC(=O)CSc2nc3c(sc4ccccc43)c(=O)n2CCN(C)C)c1.Cl` is -65.5%.
With `COc1ccc2c(c1)c(C(C)=O)c(C)n2CCc1ccc(OC)c(OC)c1`, the “hERG current change (%, negative = inhibition) at 10uM” value came out at -6.52%.
The same measure for `Cc1ccc(C2CC(=O)N3CN(c4ccc(Br)cc4)CSC3=C2C#N)o1` (stereo not shown): 11.1%.
Regarding `Cc1ccc2oc(C(=O)N3CCN(Cc4nccn4C)CC3)c(C)c2c1`, the “hERG current change (%, negative = inhibition) at 10uM” value is -41.3%.
The same measure for `Cc1cc(=O)n2nc(N3CCC(C(=O)N4CCN(c5ccccc5)CC4)CC3)sc2n1`: -11.9%; for `N=c1c2c3c(sc2nc2n1CCC2)CCCC3`: -28.9%; for `CC(=O)[O-].[K+].c1ccc2c(c1)OCCOCCOc1ccccc1OCCOCCO2`: -74.7%.
The figure for `O=C(CN(c1ccccc1)S(=O)(=O)c1ccccc1[N+](=O)[O-])Nc1ccccc1C(=O)N1CCOCC1` is 3.76%; for `CCc1ccccc1OCCCCN1CCCCC1.O=C(O)C(=O)O` it is -30%; for `C=CCN=C1N[C@@H](c2ccccc2)C(C(=O)OC)=C(C)N1CCOC` it is -13%.
In the case of `CC(C)C(=O)Nc1ccc(NC(=O)c2ccc(COc3ccccc3)cc2)cc1`, the “hERG current change (%, negative = inhibition) at 10uM” value amounted to 16.3%.
The same measure for `CC(C)(C)c1cc(CN2CCN(CCO)CC2)cc(C(C)(C)C)c1O`: -19%.
Turning to `CC1C/C(=N\NC(=S)NC(C)C)CC(C)(C)C1` (stereo not shown), the “hERG current change (%, negative = inhibition) at 10uM” value is 9.06%.
Turning to `Cc1cccc(NS(=O)(=O)c2ccc(C(=O)NCC(c3ccco3)N3CCCCC3)cc2)c1C` (stereo not shown), the “hERG current change (%, negative = inhibition) at 10uM” value is listed as -55.6%.
The figure for `O=C(c1ccccc1)C1CN(c2ccccc2)CC1c1ccc(Cl)cc1` (stereo not shown) is 27.1%.
The same measure for `CCOC(=O)c1ccccc1CN1C(=O)c2ccccc2S1(=O)=O`: -11.1%; for `Cc1cc(C)nc(N2CCC(C(=O)NCc3ccccc3F)CC2)n1`: 27%.
For `NS(=O)(=O)c1ccc(OC(=O)CNC(=O)OCc2ccccc2)cc1`, the “hERG current change (%, negative = inhibition) at 10uM” value is 11%.
Consider `COc1ccc(C2=Nn3c(nnc3-c3ccco3)SC2)cc1`, for which the “hERG current change (%, negative = inhibition) at 10uM” value was -63.6%.
The same measure for `Cc1ccc2nsnc2c1S(=O)(=O)Nc1cccc2nsnc12`: -0.692%; for `CC(C)(C)c1ccc(C(=O)NCCCN2CCN(CCCNC(=O)c3ccc(C(C)(C)C)cc3)CC2)cc1`: -63.6%; for `COC(=O)c1ccc(COc2ccccc2/C=C/C(=O)c2ccc(OCC(=O)O)cc2)cc1`: 3.76%.
Take `Cc1ccc(N(CC(=O)NCc2ccc(F)cc2)C(=O)c2ccco2)cc1C`: the “hERG current change (%, negative = inhibition) at 10uM” value was found to be -10.8%.
For `COc1ccc(CCN2C(=O)CC(Cc3ccccc3)C2=O)cc1OC` (stereo not shown), the “hERG current change (%, negative = inhibition) at 10uM” value amounted to -17.2%.
The same measure for `COc1ccc(Nc2nc(N3CCN(S(C)(=O)=O)CC3)nc3ccccc23)c(OC)c1`: -22.7%; for `Cc1sc2nc(SCC(=O)Nc3c(C)n(C)n(-c4ccccc4)c3=O)n(C)c(=O)c2c1C`: 9.4%.
The figure for `COc1cc(NC(=O)CSc2nc(=O)n(CCN3CCOCC3)c3c2CCCC3)cc(OC)c1` is -23.3%.
The same measure for `Cc1ccccc1NS(=O)(=O)c1ccc2c3c(cccc13)C(=O)N2C`: -4.02%; for `COc1ccc(N2CCN(CC(O)COc3ccccc3[N+](=O)[O-])CC2)cc1.Cl` (stereo not shown): -44.1%.
Consider `Nc1cc(N)nc(SCC(=O)c2ccc3c(c2)NC(=O)CO3)n1`, for which the “hERG current change (%, negative = inhibition) at 10uM” value is 8.41%.
With `Cc1ccc(S(=O)(=O)NCCC(=O)Nc2cc(S(=O)(=O)N(C)C)ccc2C)cc1C`, the “hERG current change (%, negative = inhibition) at 10uM” value came out at -7.95%.
`O=C(CCc1ccccc1)N1CCN(c2ccc([N+](=O)[O-])cc2)CC1`: the “hERG current change (%, negative = inhibition) at 10uM” value is -73.1%.
With `COc1ccc(N2C(=O)CC(N3CCN(c4ccc(C(=O)c5cccnc5)cc4)CC3)C2=O)cc1` (stereo not shown), the “hERG current change (%, negative = inhibition) at 10uM” value was -48.2%.
The same measure for `CN(CCC#N)CC(=O)Nc1ccc(S(N)(=O)=O)cc1`: 13.3%.
The same measure for `CSc1ccccc1NC(=O)CN1CCN(S(=O)(=O)c2ccccc2[N+](=O)[O-])CC1`: -52.2%.
The figure for `O=C(COC(=O)c1cccnc1Nc1cccc(C(F)(F)F)c1)NCCN1C(=O)CSC1=O` is -58.7%; for `Cc1nnc(Nc2ccc(O)cc2)[nH]c1=O` it is 27.7%.
In the case of `COCCn1c(SCC(=O)Nc2cc(OC)ccc2OC)nc2c(c1=O)SC(C)C2` (stereo not shown), the “hERG current change (%, negative = inhibition) at 10uM” value was -18.5%.
The figure for `Clc1ccccc1OCCN1CCCCC1` is -16.2%; for `CC(Sc1nc(N)cc(=O)[nH]1)C(=O)Nc1sc2c(c1C#N)CCCC2` (stereo not shown) it is 1.55%.
The same measure for `Cc1ccc(NC(=O)c2ccc(NCCCN3CCC(C)CC3)c([N+](=O)[O-])c2)c(C)c1`: -19.4%; for `O=S(=O)(Nc1cccc(-c2ccc(N3CCOCC3)nn2)c1)c1cc(Cl)ccc1Cl`: -26.8%.
